# Inconclusive results are not listed. A call without a number means that no potency is given here. A number with no mark means an inactive call. Active and inactive are the calls of the source. Calls follow the shape of the dose curve; as a rule, active = well fitted cell-killing curve with a large enough effect; inconclusive = small, poorly fitted or top-dose-only effect, or effect the other way; inactive = no such curve, though single readings can be large or run the other way.
# Experiments:
# [1] = Viability qHTS for spleen associated tyrosine kinase inhibitor (SYKi) naive MV4-11 cells (AID 1963823); also: nearly all actives have a fitted effect of over 40% in size; also: potency is read from the fitted curve at half-maximal effect
# Method in brief: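 qHTS, SYK inhibitor-naive MV4-11; 500 cells/well; 72 hr compound exposure, 37 C; CellTiter-Glo added, 10 min RT; luminescence read.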
# [2] = Viability qHTS for spleen associated tyrosine kinase inhibitor (SYKi) drug resistant MV4-11 cells (AID 1963824); also: nearly all actives have a fitted effect of over 35% in size
# Method in brief: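 CellTiter-Glo luminescence, read 10 min after reagent addition, reports viability after a 72 hr compound exposure. Cells are an MV4-11 line made resistant to SYK inhibition, seeded at 500 per well onto compound-containing plates.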
structure (smiles),measurement,setting,value
C=C1/C(=C/C=C2\CCC[C@]3(C)[C@@H]([C@@H](C)OCCC(O)(CC)CC)CC[C@@H]23)C[C@@H](O)C[C@@H]1O,Potency,[1],inactive
c1ccc(-c2[nH]ncc2-c2ccnc3ccccc23)nc1,Potency,[1],inactive
CC(C)(O)/C=C/CC(C)(O)C1C(O)CC2(C)C3CCC4C(C)(C)C(=O)CCC4(C)C3CCC12C (centres undefined),Potency,[1],inactive
Cc1ccc2nc(NC(=O)CSc3nc4c(c(=O)n3-c3ccc(F)cc3)SCC4)sc2c1,Potency,[1],inactive
C=C1CC[C@@H]2[C@](C)(CO[C@@H]3O[C@H](CO)[C@@H](O)[C@H](O)[C@H]3O)[C@H](O)CC[C@@]2(C)[C@@H]1C/C=C1/C(=O)OC[C@H]1O,Potency,[1],inactive
CCn1cc(NC(=S)Nc2cc(Cl)ccc2OC)c(C(N)=O)n1,Potency,[1],inactive
CN1CCC(Nc2nc(Nc3ccc(Oc4ccccc4)cc3)c3c(=O)[nH]cc(Br)c3n2)CC1,Potency,[1],inactive
Cn1ncnc1COc1nn2c(-c3cc(F)ccc3F)nnc2cc1C(C)(C)C,Potency,[1],inactive
Cc1ccc(Cl)cc1N(CC(=O)Nc1c(F)cccc1F)S(C)(=O)=O,Potency,[1],5.17 µM (active)
O=C1NC(Cc2c[nH]c3ccccc23)C(=O)NC1Cc1cnc[nH]1 (centres undefined),Potency,[1],inactive
Cc1nc2c(O)cccc2c(=O)[nH]1,Potency,[1],inactive
C/C=C(\C)C(=O)OC[C@H]1O[C@H](O[C@H]2O[C@H](CO)[C@@H](O)[C@H](O)[C@H]2O[C@@H]2O[C@H](CO)[C@@H](O)[C@H](O)[C@H]2O)[C@H](O[C@@H]2O[C@H](CO)[C@@H](O)[C@H](O)[C@H]2O)[C@@H](O)[C@@H]1O,Potency,[1],inactive
C[C@@H]1CC[C@]2(C(=O)O)CC[C@]3(C)C(=CCC4[C@@]5(C)C[C@@H](O)[C@H](O)[C@@](C)(CO)C5CC[C@]43C)C2[C@H]1C (some centres undefined),Potency,[1],inactive
COc1ccc(C(O[C@@H]2O[C@H](CO)[C@@H](O)[C@H](O)[C@H]2O)C(CO)Oc2ccc(/C=C/CO)cc2OC)cc1O (some centres undefined),Potency,[1],inactive
CC(=O)N[C@H]1[C@H](O[C@H]2CC[C@@]3(C)C(CC[C@]4(C)C3CC=C3C5CC(C)(C)CC[C@]5(C(=O)O)C(O)C[C@]34C)C2(C)C)O[C@H](CO[C@@H]2O[C@H](C)[C@H](O)[C@H](O)[C@H]2O[C@@H]2OC[C@@H](O)[C@H](O)[C@H]2O)[C@@H](O)[C@@H]1O (some centres undefined),Potency,[1],3.48 µM (active)
C=C1CCC2(OC1)OC1CC3C4CC=C5CC(O)CC(O[C@@H]6OC[C@H](OC(=O)C(O)C(C)CC)[C@H](O)[C@H]6O[C@@H]6O[C@@H](C)[C@H](O)[C@@H](O)[C@H]6O)C5(C)C4CCC3(C)C1C2C (some centres undefined),viability (% of control),[1],76.1% [at 9.25 µM]
CC1C/C=C/C=C\CCCCC(O)C/C=C/C(=O)O1 (centres undefined),Potency,[1],inactive
CC(=O)O[C@@]1(C)C[C@@H](O)[C@]2(O)C=CO[C@@H](O[C@@H]3O[C@H](CO)[C@@H](O)[C@H](O)[C@H]3O)[C@@H]21,Potency,[1],inactive
CC(C)C1(O)C=C2C(=O)CC3C(C)(C(=O)O)CCCC3(C)C2CC1 (centres undefined),Potency,[1],inactive
C[C@H]1C[C@H]2[C@@H]3CCC4=CC(=O)C=C[C@]4(C)[C@@]3(F)[C@@H](O)C[C@]2(C)[C@@]1(O)C(=O)COP(=O)(O)O,Potency,[1],inactive
COc1ccc(NC(=O)C2C[C@H](C)CC[C@H]2C(C)C)cc1 (some centres undefined),Potency,[1],inactive
CCCC(CCC)C(=O)NCc1ccc2c(cnn2-c2ccccc2OC)c1,Potency,[1],10.3 µM (active)
O=C(O)c1cc2cccc([N+](=O)[O-])c2[nH]1,Potency,[1],inactive
CC1(C(=O)O)CCCC2(C)C3CCC4CC3(CCC12)CC4(O)CO (centres undefined),Potency,[1],inactive
COC(=O)C(CC1(O)c2ccccc2N2C(=O)C(C)(C)N(O)C21)n1cnc2ccccc2c1=O (centres undefined),Potency,[1],inactive
COCCN1CCC(C(=O)NO)(S(=O)(=O)c2ccc(Oc3ccc(OC(F)(F)F)cc3)cc2)CC1,Potency,[1],20.6 µM (active)
C/C=C/C=C/C=C/C(=O)O[C@@H]1C=C(CO)[C@](O)(CO)[C@@]2(C)CCCC(C)(C)[C@H]12,Potency,[1],16.1 µM (active)
O=C(/C=C/c1ccc(O)c(O)c1)OC[C@H]1O[C@@H](OC2CCCCC2O)[C@H](O)[C@@H](O)[C@@H]1O (some centres undefined),Potency,[1],inactive
CC(C)OC(=O)OCOP(=O)(COC(C)Cn1cnc2c(N)ncnc21)OCOC(=O)OC(C)C (centres undefined),Potency,[1],2.31 µM (active)
C=CC(C)(O)CC/C=C(\C)C(=O)OC1C(O)C(CO)OC(OC(=O)C23CCC(C)(C)CC2C2=CCC4C5(C)CCC(OC6OC(COC7OCC(OC(C)=O)C(O)C7OC7OC(COC(C)=O)C(O)C(O)C7OC(C)=O)C(O)C(O)C6OC6OCC(O)C(O)C6O)C(C)(C)C5CCC4(C)C2(C)C(O)C3O)C1OC1OCC(OC2OCC(O)C(OC3OCC(O)C(O)C3O)C2O)C(O)C1O (centres undefined),Potency,[1],0.631 µM (active)
C=C1CC[C@@]2(OC1)O[C@H]1CC3C4CC=C5C[C@@H](O[C@@H]6O[C@@H](C)[C@H](O)[C@@H](O)[C@H]6O)C[C@@H](O[C@@H]6O[C@H](C)[C@H](O)[C@H](O)[C@H]6O[C@@H]6O[C@@H](C)[C@H](O)[C@@H](O)[C@H]6O)[C@]5(C)C4CC[C@]3(C)[C@H]1[C@@H]2C (some centres undefined),viability (% of control),[1],70.4% [at 9.25 µM]
O=C(N[C@H]1CCN(C(=O)c2cc(C(F)(F)F)cc(C(F)(F)F)c2)[C@H](Cc2ccc(Cl)cc2)C1)c1ccnc2ccccc12,Potency,[1],8.93 µM (active)
C=C(C(=O)O)C1CCC2(C)CCC(O)C(=C)C2C1 (centres undefined),Potency,[1],inactive
C/C=C(\C)C(=O)O[C@@H](C)[C@H]1CC[C@]2(O)C3CCC4C[C@@H](OC5CC(OC)C(OC6CC(OC)C(OC7CC(OC)C(OC8OC(C)C(OC9OC(CO)C(O)C(O)C9O)C(OC)C8O)C(C)O7)C(C)O6)C(C)O5)CC[C@]4(C)C3[C@H](O)[C@@H](O)[C@]12C (some centres undefined),viability (% of control),[1],34.7% [at 9.25 µM]
C=C(C)C(=O)OC1CC(CO)CCC/C(CO)=C/C2OC(=O)C(=C)C21 (centres undefined),Potency,[1],1.61 µM (active)
O=C1NC(=O)C(c2cn(-c3ccccc3)nc2-c2ccc(F)cc2)N1 (centres undefined),Potency,[1],inactive
Cc1cn2cc(CC(=O)N3CCC4(CC3)CN(Cc3ccc(-n5nccn5)cc3Cl)C4)nc2s1,Potency,[1],16.4 µM (active)
COc1ccccc1NC(=O)OCC1CCN(C(=O)OC(C)(C)C)CC1,Potency,[1],inactive
CCCC(Nc1nc(-c2ccc(NC(=O)NCC)c(OC)c2)ncc1C)c1cccnc1 (centres undefined),Potency,[1],0.058 µM (active)
O=C(Nc1cccc(Nc2cc(Nc3cccc(C(F)(F)F)c3)ncn2)c1)C1CC1,Potency,[1],0.164 µM (active)
CSc1ccc(C(=O)N[C@@H]2CCCC[C@@H]2NC(=O)CNC(=O)c2cc(C(F)(F)F)ccc2NC(=O)NC(C)C)cc1,Potency,[1],inactive
COc1cc([C@H]2c3cc(O)c(OC)cc3C[C@@H](CO[C@@H]3O[C@H](CO)[C@@H](O)[C@H](O)[C@H]3O)[C@@H]2CO)ccc1O,Potency,[1],inactive
CC(C)(C)NC(=O)[C@H]1CC[C@H]2[C@@H]3CC[C@H]4NC(=O)CC[C@]4(C)[C@H]3CC[C@]12C,Potency,[1],inactive
C/C(=C\CO)CC/C=C(\C)C(=O)O[C@@H]1O[C@H](CO)[C@@H](O)[C@H](O)[C@H]1O,Potency,[1],inactive
C=C1C(=O)O[C@@H]2CC(C)=C([C@@H](C)CCCOC(C)=O)[C@@H](O)[C@H]12,Potency,[1],inactive
O=c1cc(NCCCN[C@@H]2CCOc3c(Br)cc(Br)cc32)[nH]c2ccsc12,Potency,[1],10.3 µM (active)
CC1(C)CC[C@]2(C(=O)O[C@@H]3O[C@H](CO)[C@@H](O)[C@H](O)[C@H]3O)CC[C@]3(C)C(=CCC4[C@@]5(C)C[C@@H](O)[C@H](O)C(C)(C)C5CC[C@]43C)C2[C@@H]1O (some centres undefined),Potency,[1],inactive
COc1ccc(/C=C/C(=O)O[C@@H]2[C@@H](OC(C)=O)[C@@H](OC(C)=O)[C@H](O[C@H]3[C@@H]4C=CO[C@@H](O[C@@H]5O[C@H](CO)[C@@H](O)[C@H](O)[C@H]5O)[C@@H]4[C@@]4(CO)O[C@@H]34)O[C@H]2C)cc1O,Potency,[1],inactive
CC(=O)/C=C/C1(O)C(C)(C)CC(O)CC1(C)O (centres undefined),Potency,[1],inactive
CC(NCc1ccc(OCc2cccc(F)c2)cc1)C(N)=O (centres undefined),Potency,[1],inactive
C=C/C=C/[C@@H]1OC[C@H](/C=C/C=C/C)[C@H]1O,Potency,[1],inactive
CC(NC(=O)[C@H](Cc1ccccc1)NC(=O)OCc1ccccc1)C(=O)CF (some centres undefined),Potency,[1],inactive
COc1ccc(S(=O)(=O)Nc2nc(-c3cccc([N+](=O)[O-])c3)cs2)cc1OC,Potency,[1],inactive
C[C@@H]1O[C@@H](OC[C@H]2O[C@@H](OCC3CCC4CC3C4(C)C)[C@H](O)[C@@H](O)[C@@H]2O)[C@H](O)[C@H](O)[C@H]1O (some centres undefined),Potency,[1],inactive
CCc1c(CC(N)=O)c2cc(OCCCP(=O)(O)O)ccc2n1Cc1ccccc1,Potency,[1],inactive
same,Potency,[2],inactive
COc1c(C)cnc(Cn2cc(C#CCC(C)(C)O)c3c(Cl)nc(N)nc32)c1C,Potency,[1],0.0116 µM (active)
CC1=C(CC/C(C)=C/C(=O)O)[C@@]2(C)CCCC(C)(C)C2CC1=O (some centres undefined),Potency,[1],inactive
same,Potency,[2],inactive
